# Measured values as given in PubChem BioAssay.
# The source made the active and inactive calls. Unless noted, how the calls were made is not given here.
# Experiments:
# [1] = tested on: Wnt5a (protein binding on small-molecule microarray); assay: small molecules binding Wnt5a protein – biophysical, small-molecule microarray, 635/667 nm fluorescence, primary screen (AID 1142); settings: 635 nm fluorescence, higher = more signal;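 further: fluorescence read at 667 nm with signal to noise per printed feature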
# [2] = ATP-based viability of Huh7 replicon cells – cell-based, CellTiter-Glo luminescence, basal, 48 h, cytotoxicity control for HCV replication inhibitor project, primary screen (AID 1143); settings: higher = more signal, called active from +8 up or from −8 down;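 further: Huh7 hepatoma cells carrying a hepatitis C replication reporter with no stimulus; test concentration not given here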
# [3] = Pseudomonas biofilm growth suppression – PAO1 strain, BacTiter-Glo luminescence, LB-PBS, primary screen (AID 1144); settings: P. aeruginosa PAO1 biofilm, 12 h, higher = more signal
# [4] = basal CRE-LacZ reporter activity in PC12 – cell-based, unstimulated, primary screen (AID 1145); settings: no forskolin, luminescence, 4.5 h, higher = more signal, called active from +8 up or from −8 down
# [5] = forskolin-driven CRE-LacZ activity in PC12 – cell-based, CRE-LacZ reporter, forskolin-stimulated, primary screen (AID 1146); settings: luminescence, 4.5 h, higher = more signal, called active from +8 up or from −8 down;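 further: PC12 cells with 6xCRE LacZ reporter stimulated by forskolin 10 µM; beta-galactosidase reporter signal reflecting CREB driven transcription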
# [6] = target: Streptavidin (Streptomyces avidinii) (UniProt P22629); assay: compounds binding control protein streptavidin – biophysical, small-molecule microarray, 635/667 nm fluorescence, artefact control for SMM compound annotation, primary screen (AID 1147); settings: higher = more signal;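 further: signal reflects streptavidin binding to arrayed compounds as a control protein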
# [7] = probe aInhba binding on compound microarray – biochemical, small-molecule microarray, 635/667 nm fluorescence, primary screen (AID 1148); settings: higher = more signal;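 further: score merges 667nm spot fluorescence with signal-to-noise for antibody binding to printed compounds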
# Torsin-1A (Homo sapiens) [8] = target: Torsin-1A (Homo sapiens) (UniProt O14656); assay: TOR1A wild-type binding on microarray – cell lysate, small-molecule microarray, lysate, 635/667 nm, primary screen (AID 1149); settings: COS7 hTOR1A-WT lysate, 635 nm fluorescence, higher = more signal
# Torsin-1A (Homo sapiens) [9] = target: Torsin-1A (Homo sapiens) (UniProt O14656); assay: torsin A mutant lysate binding on microarrays – cell lysate, small-molecule microarray, COS7 lysate, 635/667 nm fluorescence, primary screen (AID 1150); settings: COS7 hTOR1A mutant lysate, 635 nm fluorescence, higher = more signal;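 further: score pools 667 nm emission and signal to noise measuring lysate protein binding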
# [10] = tested on: Sonic hedgehog protein (Shh); assay: Sonic hedgehog microarray binding compounds – biochemical, small-molecule microarray, 635/667 nm fluorescence, primary screen (AID 1151); settings: 635 nm fluorescence, higher = more signal;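 further: Shh protein binding to compounds spotted on small-molecule microarray slides; score combines spot fluorescence intensity with signal-to-noise across triplicate slides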
# [11] = optical density shifts of acrAB sulA E. coli – strain DRC41, OD650, 48 h, E. coli filamentation inducer project, primary screen (AID 1152); settings: higher = more signal, called active from +8 up or from −8 down;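 further: E. coli MC1000 strain DRC41 lacking acrAB efflux pump and sulA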
# [12] = probe aLefty1 binding on compound microarray – biochemical, small-molecule microarray, 635/667 nm fluorescence, primary screen (AID 1153); settings: higher = more signal;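 further: score merges spot fluorescence with signal-to-noise ratio from the scanned slide images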
# [13] = plasmodial surface anion channel blockers, osmotic lysis – cell-based, P. falciparum Indochina, OD700, 1 h, primary screen (AID 1154); settings: P. falciparum Indochina infected RBC osmotic lysis, higher = more signal, called active from +8 up or from −8 down
# [14] = plasmodial surface anion channel blockers, osmotic lysis – cell-based, P. falciparum Indochina, OD700, 2 h, primary screen (AID 1155);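 further: lysis reports solute entry through the parasite surface anion channel PSAC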; settings: P. falciparum Indochina infected erythrocytes, higher = more signal, called active from +8 up or from −8 down
# [15] = changes in parasitized red cell lysis, either direction – P. falciparum Indochina, OD700, 3 h, PSAC antagonist project, primary screen (AID 1156); settings: P. falciparum-infected erythrocytes, osmotic lysis, higher = more signal, called active from +8 up or from −8 down
# [16] = plasmodial surface anion channel blockers, osmotic lysis – cell-based, P. falciparum Indochina, OD700, 18 h, primary screen (AID 1157); settings: P. falciparum Indochina infected erythrocytes, osmotic lysis OD700, 18 h; higher = more signal, called active from +8 up or from −8 down
# [17] = S6 kinase pathway phospho-S6 level changes – cell-based, A549, cytoblot, luminescence, serum-stimulated, primary screen (AID 1158); settings: 5 h, higher = more signal;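 further: serum-stimulated A549 lung adenocarcinoma cells; signal is phosphorylated S6 detected by cytoblot immunostaining with HRP secondary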
# [18] = target: NADPH oxidase 2 (Homo sapiens) (UniProt P04839); assay: compounds shifting NOX2 Amplex Red fluorescence – cell-based, HEK293-NOX2, PMA-stimulated, NOX inhibitor project, primary screen (AID 1159); settings: 45 min, higher = more signal, called active from +8 up or from −8 down; further: test concentration not given here
# [19] = target: NADPH oxidase 4 (Homo sapiens) (UniProt Q9NPH5); assay: compounds shifting NOX4 Amplex Red fluorescence – cell-based, HEK293-NOX4, tetracycline-induced, NOX inhibitor project, primary screen (AID 1160); settings: HEK293-NOX4, Amplex Red H2O2 fluorescence, 45 min; higher = more signal, called active from +8 up or from −8 down
# [20] = target: NADPH oxidase 5 (Homo sapiens) (UniProt Q96PH1); assay: compounds shifting NOX5 Amplex Red fluorescence – cell-based, HEK293-NOX5, NOX inhibitor project, primary screen (AID 1161); settings: HEK293-NOX5, ionomycin, 45 min, higher = more signal
# Chain of NADPH oxidase 5 (Homo sapiens) (Q96PH1 whole entry, looked up): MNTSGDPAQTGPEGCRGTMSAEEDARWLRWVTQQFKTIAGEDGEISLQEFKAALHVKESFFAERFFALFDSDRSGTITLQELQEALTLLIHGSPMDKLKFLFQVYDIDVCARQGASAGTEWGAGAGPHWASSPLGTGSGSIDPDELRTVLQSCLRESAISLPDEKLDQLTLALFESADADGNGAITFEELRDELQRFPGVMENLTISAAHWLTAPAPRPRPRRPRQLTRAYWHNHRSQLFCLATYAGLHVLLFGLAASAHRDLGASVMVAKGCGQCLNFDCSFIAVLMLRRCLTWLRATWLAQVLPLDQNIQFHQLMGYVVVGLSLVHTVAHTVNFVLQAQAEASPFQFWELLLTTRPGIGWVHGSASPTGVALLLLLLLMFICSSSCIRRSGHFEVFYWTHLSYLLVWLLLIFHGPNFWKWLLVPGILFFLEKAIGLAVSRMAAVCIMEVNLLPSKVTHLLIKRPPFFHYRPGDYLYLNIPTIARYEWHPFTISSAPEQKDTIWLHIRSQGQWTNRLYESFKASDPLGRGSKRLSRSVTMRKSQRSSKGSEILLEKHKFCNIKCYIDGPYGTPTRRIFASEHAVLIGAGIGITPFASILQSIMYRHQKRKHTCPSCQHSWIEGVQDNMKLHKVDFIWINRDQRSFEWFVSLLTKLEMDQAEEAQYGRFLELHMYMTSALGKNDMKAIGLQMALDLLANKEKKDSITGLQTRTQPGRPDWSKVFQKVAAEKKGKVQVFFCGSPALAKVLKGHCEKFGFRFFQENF
# Chain of NADPH oxidase 4 (Homo sapiens) (Q9NPH5 whole entry, looked up): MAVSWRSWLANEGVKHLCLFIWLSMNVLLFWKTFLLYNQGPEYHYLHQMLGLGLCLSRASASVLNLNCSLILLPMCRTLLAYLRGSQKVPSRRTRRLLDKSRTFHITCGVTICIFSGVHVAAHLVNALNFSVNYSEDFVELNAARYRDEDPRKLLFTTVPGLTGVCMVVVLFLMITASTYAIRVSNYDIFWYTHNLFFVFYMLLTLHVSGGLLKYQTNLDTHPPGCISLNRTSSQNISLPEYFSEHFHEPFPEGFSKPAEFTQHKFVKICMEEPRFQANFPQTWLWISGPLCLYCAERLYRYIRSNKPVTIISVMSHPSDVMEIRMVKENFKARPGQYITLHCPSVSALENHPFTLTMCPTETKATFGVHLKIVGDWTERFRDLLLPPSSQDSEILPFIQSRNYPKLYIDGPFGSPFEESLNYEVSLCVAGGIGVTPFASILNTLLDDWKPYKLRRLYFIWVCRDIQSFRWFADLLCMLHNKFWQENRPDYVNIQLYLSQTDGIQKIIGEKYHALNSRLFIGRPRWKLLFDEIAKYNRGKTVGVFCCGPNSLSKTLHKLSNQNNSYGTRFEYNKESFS
# Chain of Torsin-1A (Homo sapiens) (O14656 whole entry, looked up): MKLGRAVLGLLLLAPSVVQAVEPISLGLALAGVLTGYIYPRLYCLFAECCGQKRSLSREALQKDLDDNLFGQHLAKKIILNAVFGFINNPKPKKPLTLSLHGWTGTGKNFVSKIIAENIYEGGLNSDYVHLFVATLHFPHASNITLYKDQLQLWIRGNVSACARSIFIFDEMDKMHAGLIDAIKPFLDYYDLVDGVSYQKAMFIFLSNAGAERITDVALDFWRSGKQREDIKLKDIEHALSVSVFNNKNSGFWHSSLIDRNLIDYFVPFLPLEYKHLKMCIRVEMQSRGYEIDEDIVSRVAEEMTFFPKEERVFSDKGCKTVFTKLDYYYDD
# Chain of NADPH oxidase 2 (Homo sapiens) (P04839 whole entry, looked up): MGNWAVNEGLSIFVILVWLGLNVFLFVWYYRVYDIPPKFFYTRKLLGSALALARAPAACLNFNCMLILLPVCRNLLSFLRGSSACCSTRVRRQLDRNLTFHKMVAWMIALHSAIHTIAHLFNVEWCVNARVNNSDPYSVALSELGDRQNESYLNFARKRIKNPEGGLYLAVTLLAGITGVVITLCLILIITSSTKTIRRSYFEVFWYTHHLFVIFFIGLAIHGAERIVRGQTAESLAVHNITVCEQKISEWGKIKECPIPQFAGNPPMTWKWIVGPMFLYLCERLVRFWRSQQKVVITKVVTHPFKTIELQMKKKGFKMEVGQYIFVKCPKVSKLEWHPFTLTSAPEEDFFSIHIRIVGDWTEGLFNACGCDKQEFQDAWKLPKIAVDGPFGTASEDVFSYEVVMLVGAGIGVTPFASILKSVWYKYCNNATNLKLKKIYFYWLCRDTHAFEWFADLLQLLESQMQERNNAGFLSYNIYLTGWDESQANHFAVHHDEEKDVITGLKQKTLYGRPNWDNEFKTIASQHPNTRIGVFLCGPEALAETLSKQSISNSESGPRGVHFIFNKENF
# Chain of Streptavidin (Streptomyces avidinii) (P22629 whole entry, looked up): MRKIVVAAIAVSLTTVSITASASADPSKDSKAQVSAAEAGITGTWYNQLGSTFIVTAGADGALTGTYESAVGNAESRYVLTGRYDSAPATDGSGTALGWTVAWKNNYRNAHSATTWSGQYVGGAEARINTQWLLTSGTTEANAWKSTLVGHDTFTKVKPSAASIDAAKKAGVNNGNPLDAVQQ
SMILES,composite z-score [1],z-score [2],z-score [3],z-score [4],z-score [5],composite z-score [6],composite z-score [7],composite z-score (Torsin-1A (Homo sapiens) [8]),composite z-score (Torsin-1A (Homo sapiens) [9]),composite z-score [10],z-score [11],composite z-score [12],z-score [13],z-score [14],z-score [15],z-score [16],z-score [17],z-score [18],z-score [19],z-score [20]
CN1C(=O)C2C=CC(C(O)c3ccc(F)cc3)N(NC(=O)OC(C)(C)C)C2C1=O (stereo not given),0.155,-0.134 (inactive),0.193 (inactive),0.436 (inactive),0.84 (inactive),1.43,0.0705,0.0284,-0.0455,-0.761,-1.73 (inactive),0.101,-0.468 (inactive),0.477 (inactive),0.008 (inactive),0.901 (inactive),-1.28,-0.46 (inactive),-0.56 (inactive),-0.481
COCCOC(=O)N1C(=O)[C@@]2(c3ccccc31)[C@H](c1ccccc1OCCO)N1[C@H](c3ccccc3)[C@H](c3ccccc3)OC(=O)[C@H]1[C@@H]2C(=O)N1CCCCCCC1,1.82,-3.1 (inactive),-0.41 (inactive),-0.744 (inactive),4.93 (inactive),3.64,2.24,2.69,2.39,1.77,-0.553 (inactive),3.11,1.26 (inactive),0.612 (inactive),0.0224 (inactive),0.557 (inactive),-0.37,0.168 (inactive),-1.29 (inactive),0.481
NC(=O)[C@H]1[C@@H]2C(=O)O[C@@H](c3ccccc3)[C@@H](c3ccccc3)N2[C@@H](c2ccc(O)cc2)[C@]12C(=O)Nc1ccccc12,-0.355,-0.0816 (inactive),0.191 (inactive),-0.141 (inactive),0.272 (inactive),-1.08,-0.128,-1.54,-1.73,-0.96,-0.261 (inactive),-0.18,3.33 (inactive),1.23 (inactive),0.217 (inactive),0.515 (inactive),-0.471,-0.741 (inactive),-0.988 (inactive),0.572
[N-]=[N+]=NC[C@H](Cc1ccccc1)NC(=O)c1ccccc1,-0.022,-0.34 (inactive),0.138 (inactive),0.6 (inactive),-0.308 (inactive),0.148,-0.0695,0.601,0.265,-0.0168,1.44 (inactive),0.0606,0.0465 (inactive),0.872 (inactive),0.264 (inactive),0.432 (inactive),-0.282,0.192 (inactive),-0.441 (inactive),0.122
C=CCC(OC(C)=O)[C@@H]1[C@@H](N(Cc2cc3ccccc3o2)C(=O)c2ccc(-c3ccccc3)cc2)c2cc(OCCCO)ccc2N1C(=O)Cc1ccc(OC)cc1 (stereo not given in full),-0.138,0.0567 (inactive),0.263 (inactive),1.09 (inactive),0.289 (inactive),-0.0182,-0.0736,-0.592,-0.324,0.366,-1.14 (inactive),-0.0547,0.702 (inactive),0.701 (inactive),0.365 (inactive),0.703 (inactive),0.3,-0.0713 (inactive),-0.918 (inactive),1.09
